A selection: hits, their analogues and other compounds. The true share with any hit is near 3.3%.
VACV Venus inh = vaccinia inhibition (Venus reporter) | Vaccinia virus Venus reporter expression, fluorescence | Potency, µM (top dose mostly 36.5 µM), for the others: at the highest dose activity change, negative = inhibition, actives largely listed as inhibitors | 330,000 tested, 0.46% active | AID 720580; calls by dose curve; tested in A549 cells; note: nearly all actives have a fitted effect of over 30% in size
HCV inh = HCV inhibition; AID 651820; Huh7.5.1 HCVcc-Cre infection, luciferase reporter, 44 h; Potency, µM (highest dose often 41.8 µM), for the others: top-dose activity change, negative = inhibition, usual class: inhibitors; 340,000 tested, 3.4% active; active = well fitted inhibition curve with a large enough effect; inconclusive = small, poorly fitted or top-dose-only effect, or another doubt; inactive = no such curve, though single readings can be large or run the other way
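Cells (1,000/well) were plated 4 h before compound, then infected with HCVcc-Cre virus (~0.5 moi). After 44 h further culture, infection was read as luciferase luminescence following a 15 min substrate incubation at room temperature.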
VACV mCherry inh = vaccinia inhibition (mCherry reporter); Vaccinia virus mCherry reporter infection, fluorescence; Potency, µM (doses to about 36.5 µM), inactives show at the top dose activity change, negative = inhibition, usual class: inhibitors; 310,000 tested, 0.63% active; AID 720579; calls by dose curve; tested in A549 cells; note: nearly all actives have a fitted effect of over 35% in size
An asterisk follows results filed as active; i = inactive; ? = inconclusive; nt = not tested or not shown; ! = a repeat was not active; [ ] = another dose, or the depositor's remark. % is set by controls: 0 for no effect and ±100 for the full control effect; potency is the fitted concentration of half-maximal effect.

SMILES	VACV Venus inh	HCV inh	VACV mCherry inh
CCn1c2ccccc2c2cc(/C=C3/C=Cc4ccccc43)ccc21	-21%	nt	-8%
CCc1ccc(-c2cc(C)no2)cc1S(=O)(=O)N1CCOc2ccccc21	-12%	11µM*	i
COc1ccc(NC(=O)CN(C)C(=O)Cc2ccc(-c3ccccc3)cc2)cc1	-18%	?	-3%
COc1ccc2occ(C(=O)c3ccccc3)c2c1	-9%	-17%	-3%
CC[n+]1c(/C=C/c2ccc(N(C)C)cc2)ccc2ccccc21	392%	-20%[0.335 µM]	301%
Cc1cccc(C(=O)N[C@H]2CC[C@@H](n3cc(C(=O)N4CCCC4)nn3)CC2)c1	3%	nt	-9%
Cn1c(CN2CCCCC2)nc2cc(NC(=O)c3cccc(Br)c3)ccc21	?	5.6µM*	-5%
O=C(CC1Sc2ccccc2NC1=O)NNc1ccc(Cl)cc1Cl (stereo not given)	?	-3%	4.5µM*
NC(=O)[C@@H]1CC2(CC(c3cccc(NC(=O)COc4ccc(Cl)cc4)c3)=NO2)CN1C(=O)COc1ccc(Cl)cc1 (stereo not given in full)	?	10µM*	?
CCN1C(=O)C2(C(C(=O)c3cc4ccccc4o3)=C(O)C(=O)N2CCCN(C)C)c2ccccc21 (stereo not given)	-8%	-1%	-8%
COc1ccc2c(c1)c(C(=O)CN(C)C)c(C)n2C	-9%	nt	1%
Cc1ccc(/C(C#N)=C\c2cn(C)c3ccccc23)cc1	nt	6.3µM*	nt
CSCCC(N=C1NS(=O)(=O)c2ccccc21)C(=O)N1CCCC(C(N)=O)C1 (stereo not given)	-18%	20%	i
Cc1cn2c(=O)cc(COc3ccccc3NC(=O)c3ccc(Cl)cc3)nc2s1	8%	nt	5%
CCOC(=O)c1c(C)n(C)c2ccc(OCC(O)CNCCc3ccccc3)cc12 (stereo not given)	nt	13µM*	nt
CN(C)C(=O)Oc1ccc2oc(=O)cc(-c3cc4ccccc4o3)c2c1	nt	11µM*	nt
CC(C)(C)C1CCc2c(sc(NC(=O)c3ccc(Cl)cc3)c2C(=O)NCc2ccco2)C1 (stereo not given)	-5%	nt	i
Cn1cc(C=O)c2ccccc21	-17%	3%	-17%
CCc1ccc(-c2cc(C)no2)cc1S(=O)(=O)NCCCN1CCN(c2ccccc2)CC1	10%[7.34 µM]	2µM*	-7%[7.34 µM]
O=S(=O)(NC1CC(NS(=O)(=O)OCC(Cl)(Cl)Cl)C2CCCCC12)OCC(Cl)(Cl)Cl (stereo not given)	11µM*	-8%	?
CCc1ccc(-c2cc(C)no2)cc1S(=O)(=O)NCCN1CCC(C)CC1	?	?	-27%
N=c1c2c(-c3ccccc3)c(-c3ccccc3)n(Cc3ccco3)c2ncn1Cc1ccco1	11µM*	16µM*	nt
CCn1c(O)c(C2=NCCCC2)c2ccccc21	-20%	?	nt
CC(=O)c1cccc(NS(=O)(=O)c2ccc(N/C=C/C(=O)c3ccc(F)cc3)cc2)c1	-27%	11µM*	?
COC(=O)c1cccc(C(=O)N2CCc3c(C(=O)OC)c(OCc4ccccn4)cc(=O)n3CC2)c1	5%	nt	-6%
SMILES	VACV Venus inh	HCV inh	VACV mCherry inh
CCOC(=O)c1c(CN2CCN(C)CC2)n(-c2ccccc2)c2cc(Br)c(O)cc12	nt	14µM*	nt
Fc1ccc(N2Cc3ccsc3C=N2)cc1	-10%	1%	-14%
CCOc1ccccc1N1CCN(C(=O)CSc2ccc3c(c2)OCCO3)CC1	-7%	?	-1%
Cc1ccc(Cl)cc1NC(=O)Cn1c(=O)n(C(C)C)c(=O)c2oc3ccccc3c21	-16%	nt	-20%
Cc1ccc(NC(=O)COC(=O)c2ccc(OC(F)F)cc2)cc1S(=O)(=O)N1CCCCC1	nt	-20%	nt
C=CCOc1cccc(C2/C(=C(\O)c3ccc4c(c3)OCCO4)C(=O)C(=O)N2CCN2CCOCC2)c1 (stereo not given)	-2%	15%	i
Cc1ccc(O)c(C(=O)c2cc(C#N)c(=O)n(Cc3ccccc3)c2)c1	7%	?	-1%
CC1(C)SC2C(NC(=O)C(NC(=O)N3CCNC3=O)c3ccccc3)C(=O)N2C1C(=O)O (stereo not given)	-14%	nt	i
COc1ccccc1CCNc1ncnc2sc(C(=O)N3CCCC3)c(C)c12	-8%	nt	-12%
COc1ccc(/C=N/Nc2nc(Nc3ccccc3)nc(N3CCCC3)n2)cc1	-7%	10µM*	-5%
COc1c(OC(C)=O)ccc(/C=C/c2ccc3ccccc3n2)c1[N+](=O)[O-]	-19%	?	-8%
CCN1CCN(Cc2ccc(NC(=O)c3cc(NC(=O)c4cc5cccc(OC)c5o4)cc(OC)c3)cc2C(F)(F)F)CC1	13µM*!	-20%	?

High-throughput results as filed in PubChem BioAssay.
